Results filed as inconclusive are left out. Entries that show only a call come without a potency. Calls of active or inactive are those of the source. The call rests on the fitted dose curve; in most records, active means well fitted cell-killing curve with a large enough effect in the repeat runs; inconclusive means weak or mixed curves, or effect the other way; inactive means flat fitted curve, though single readings scatter.
experiment: qHTS RealTime-Glo MT Cell Viability Assay in HepG2 cells - 0 hour (AID 1224889); details: RealTime-Glo luminescence; series mostly up to 76.8 µM; further: nearly all actives have a fitted effect of over 50% in size
Text: U.S. Tox21 Program National Center for Advancing Translational Sciences [NCATS] NIH Chemical Genomics Center [NCGC] U.S. Environmental Protection Agency [EPA] National Institutes of Environmental Health Sciences [NIEHS] National Toxicology Program [NTP] U.S. Food and Drug Administration [FDA] Tox21 Assay Overview: Measure of cell viability is critical in the cell-base assay. Analysis of cell viability is necessary for the characterization of cell responses to cytotoxic drugs and environmental stress. A RealTime-Glo MT Cell Viability Assay to monitor cell viability in real time of continues cell culture during 40 hours of compound treatment was used to screen Tox21 10K library compounds in HepG2 cells. The RealTime-Glo MT Cell Viability Assay is a nonlytic, homogeneous, bioluminescent method to measure cell viability in real time using a simple, plate-based method. The assay involves adding NanoLuc luciferase and a cell-permeant prosubstrate to cells in culture. Viable cells reduce the proprietary prosubstrate to generate a substrate for NanoLuc luciferase. This substrate diffuses from cells into the surrounding culture medium, where it is rapidly used by the NanoLuc Enzyme to produce a luminescent signal. The signal correlates with the number of viable cells, making the assay well suited for cytotoxicity studies.
Tox21 Assay Protocol Summary: The mixture of HepG2 cell suspension and reagents were dispensed at 600cells/6 ul/well in 1536-well tissue culture treated black solid bottom plates using a Multidrop dispenser. After the assay plates were incubated at a 37 C/5% CO2 incubator for 5 hours, 23 nL of compounds dissolved in DMSO, positive and negative controls was transferred to the assay plate by a pintool work station. The plates were incubated at 37 C for 40 hours. The luminescence intensity were measured at 0h, 8h, 16h, 24h, 32h and 40h time points using ViewLux plate reader during compound treatment.
Potency means the concentration at half of the fitted maximal effect.

SMILES | Potency
Cc1c(C(=O)NN2CCCCC2)nn(-c2ccc(Cl)cc2Cl)c1-c1ccc(Cl)cc1 | inactive
CC(=O)Nc1ccc(N)cc1 | inactive
CCCCCCOC(=O)CCCCCCCC(=O)OCCCCCC | inactive
COCCOC(=O)C1=C(C)NC(C)=C(C(=O)OC/C=C/c2ccccc2)C1c1cccc([N+](=O)[O-])c1 (stereo not given) | 6.74 µM (active)
CCc1c2c(nc3ccc(OC(=O)N4CCC(N5CCCCC5)CC4)cc13)-c1cc3c(c(=O)n1C2)COC(=O)[C@]3(O)CC | inactive
COc1ccc([C@@H]2Sc3ccccc3NC(=O)[C@@H]2O)cc1 | inactive
CCCCCCCCCCCC[N+](C)(C)CCCS(=O)(=O)[O-] | inactive
CCCCCCCCCCOS(=O)(=O)O | inactive
Cc1oc(C)c(C(=O)Nc2ccccc2)c1C | inactive
CC(=O)Oc1ccc(C(=C2CCCCC2)c2ccc(OC(C)=O)cc2)cc1 | inactive
C[Si]1(C)O[Si](C)(C)O[Si](C)(C)O1 | inactive
CN(C)C(=O)Nc1ccc(Oc2ccc(Cl)cc2)cc1 | inactive
C(=C\c1ccccc1)/CN1CCN(C(c2ccccc2)c2ccccc2)CC1 | inactive
CCCOC(=O)c1ccc(C(=O)OCCC)nc1 | inactive
CO/N=C1\CN(c2nc3c(cc2F)c(=O)c(C(=O)O)cn3C2CC2)CC1CN (stereo not given) | inactive
Cc1cc(O)c(C(C)C)cc1Cl | inactive
CCCCCCCCCCCC[N+](C)(C)CC(=O)[O-] | inactive
CC1(C)C(=O)N(Br)C(=O)N1Cl | inactive
CN1C(=O)CC(C)(c2ccccc2)C1=O (stereo not given) | inactive
Cc1ccccc1N1C(=O)c2cc(S(N)(=O)=O)c(Cl)cc2NC1C (stereo not given) | inactive

SMILES | Potency
OCC1CC=CCC1 (stereo not given) | inactive
CCC1(C)CC(=O)NC1=O (stereo not given) | inactive
COC(=O)c1cc(Cl)ccc1NS(=O)(=O)C(F)(F)F | inactive
CO[C@H]1O[C@H](CO)[C@@H](O)[C@H](O)[C@H]1O | inactive
CC(C)CCCCCOC(=O)CCCCC(=O)OCCCCCC(C)C | inactive
Cc1occc1C(=O)Nc1ccc(C(=O)N2CCC(F)(F)/C(=C\C(=O)N3CCC(N4CCCCC4)CC3)c3ccccc32)cc1 | inactive
CCOC(=O)c1ccccc1C | inactive
CCNC(=O)N1CCN(CCCC(c2ccc(F)cc2)c2ccc(F)cc2)CC1 | inactive
CC(=O)Oc1ccc2c(c1)CC[C@@H]1[C@@H]2CC[C@]2(C)[C@@H](O)CC[C@@H]12 | inactive
O=S(=O)(c1ccccc1)c1ccc(Cl)cc1 | inactive
CC(=O)CC(c1ccc([N+](=O)[O-])cc1)c1c(O)c2ccccc2oc1=O (stereo not given) | inactive
NC(=O)Nc1ccc(Cl)cc1 | inactive
CCCOC(=O)c1ccc(N)cc1 | inactive
Cc1ccc(S)cc1 | inactive
CC(C)=CC=O | inactive
NC(=O)Cn1c(=O)cc(CCN2CCN(c3nccc4sccc34)CC2)c2ccc(F)cc21 | 13.8 µM (active)
CC(=O)N(c1onc(C)c1C)S(=O)(=O)c1ccc(N)cc1 | inactive
C=CC(=C)CCCC(C)(C)OC(C)=O | inactive
CC(=N\O)/C(C)=N/O | inactive
O=C(OCCOCCO)c1ccccc1Nc1cccc(C(F)(F)F)c1 | inactive
